This passage reports z-score and composite z-score results from PubChem BioAssay.

Assay [1] in a line: optical density shifts of acrAB sulA E. coli – strain DRC41, OD650, 48 h, E. coli filamentation inducer project, primary screen (AID 1152).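 Further: E. coli MC1000 strain DRC41 lacking acrAB efflux pump and sulA.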 As to conditions: higher = more signal, called active from +8 up or from −8 down.
A short description of assay [2]: probe aLefty1 binding on compound microarray – biochemical, small-molecule microarray, 635/667 nm fluorescence, primary screen (AID 1153).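 Further: score merges spot fluorescence with signal-to-noise ratio from the scanned slide images.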 As to conditions: higher = more signal.
Assay [3] is described as follows: plasmodial surface anion channel blockers, osmotic lysis – cell-based, P. falciparum Indochina, OD700, 1 h, primary screen (AID 1154). To be noted: P. falciparum Indochina infected RBC osmotic lysis, higher = more signal, called active from +8 up or from −8 down.
Assay [4] is described as follows: plasmodial surface anion channel blockers, osmotic lysis – cell-based, P. falciparum Indochina, OD700, 2 h, primary screen (AID 1155).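 Further: lysis reports solute entry through the parasite surface anion channel PSAC.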 As to conditions: P. falciparum Indochina infected erythrocytes, higher = more signal, called active from +8 up or from −8 down.
Assay [5] is described as follows: changes in parasitized red cell lysis, either direction – P. falciparum Indochina, OD700, 3 h, PSAC antagonist project, primary screen (AID 1156). As to conditions: P. falciparum-infected erythrocytes, osmotic lysis, higher = more signal, called active from +8 up or from −8 down.
The nature of assay [6]: plasmodial surface anion channel blockers, osmotic lysis – cell-based, P. falciparum Indochina, OD700, 18 h, primary screen (AID 1157). As to conditions: P. falciparum Indochina infected erythrocytes, osmotic lysis OD700, 18 h; higher = more signal, called active from +8 up or from −8 down.
Assay [7] is described as follows: S6 kinase pathway phospho-S6 level changes – cell-based, A549, cytoblot, luminescence, serum-stimulated, primary screen (AID 1158).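 Further: serum-stimulated A549 lung adenocarcinoma cells; signal is phosphorylated S6 detected by cytoblot immunostaining with HRP secondary.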 As to conditions: 5 h, higher = more signal.
Assay [8] concerns the target NADPH oxidase 2 (Homo sapiens) (UniProt P04839). Nature of the assay: compounds shifting NOX2 Amplex Red fluorescence – cell-based, HEK293-NOX2, PMA-stimulated, NOX inhibitor project, primary screen (AID 1159). Further: test concentration not given here. To be noted: 45 min, higher = more signal, called active from +8 up or from −8 down.
For assay [9], the target named is NADPH oxidase 4 (Homo sapiens) (UniProt Q9NPH5). Nature of the assay: compounds shifting NOX4 Amplex Red fluorescence – cell-based, HEK293-NOX4, tetracycline-induced, NOX inhibitor project, primary screen (AID 1160). To be noted: HEK293-NOX4, Amplex Red H2O2 fluorescence, 45 min; higher = more signal, called active from +8 up or from −8 down.
Chain of NADPH oxidase 4 (Homo sapiens) (Q9NPH5 whole entry, looked up): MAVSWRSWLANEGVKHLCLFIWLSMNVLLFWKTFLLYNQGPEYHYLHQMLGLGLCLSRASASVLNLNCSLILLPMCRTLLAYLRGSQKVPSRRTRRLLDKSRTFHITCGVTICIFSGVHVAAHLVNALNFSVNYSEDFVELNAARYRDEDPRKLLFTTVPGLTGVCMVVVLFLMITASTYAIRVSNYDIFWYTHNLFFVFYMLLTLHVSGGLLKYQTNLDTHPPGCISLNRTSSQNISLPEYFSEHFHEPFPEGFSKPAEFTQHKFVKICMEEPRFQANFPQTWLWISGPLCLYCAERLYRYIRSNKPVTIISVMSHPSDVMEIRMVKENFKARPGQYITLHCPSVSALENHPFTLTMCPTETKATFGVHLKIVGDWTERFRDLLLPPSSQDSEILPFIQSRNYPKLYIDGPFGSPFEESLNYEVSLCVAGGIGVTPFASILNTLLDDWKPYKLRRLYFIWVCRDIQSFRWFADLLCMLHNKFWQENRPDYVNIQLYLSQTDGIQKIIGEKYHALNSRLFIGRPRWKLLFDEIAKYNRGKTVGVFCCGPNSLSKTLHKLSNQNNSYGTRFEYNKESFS
Assay [10] addresses NADPH oxidase 5 (Homo sapiens) (UniProt Q96PH1). Nature of the assay: compounds shifting NOX5 Amplex Red fluorescence – cell-based, HEK293-NOX5, NOX inhibitor project, primary screen (AID 1161). As to conditions: HEK293-NOX5, ionomycin, 45 min, higher = more signal.
Assay [11] is described as follows: compound effects on lung adenocarcinoma cell viability – A549, calcein-AM fluorescence, 48 h, basal, profiling panel (AID 1162). Further: test concentration not given here. As to conditions: higher = more signal.
Assay [12] can be described thus: compound effects on differentiated 3T3-L1 adipocyte viability – cell-based, 3T3-L1 adipocytes, calcein-AM fluorescence, 48 h, basal, profiling panel (AID 1163). Further: test concentration not given here. To be noted: 3T3-L1 adipocytes viability, higher = more signal.
Assay [13] can be described thus: compound effects on hepatocellular carcinoma cell viability – HepG2, calcein-AM fluorescence, 48 h, basal, profiling panel (AID 1164). Further: test concentration not given here. To be noted: higher = more signal.
Assay [14] can be described thus: compound effects on multiple myeloma cell viability – MM1S, calcein-AM fluorescence, 48 h, basal, profiling panel (AID 1165).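 Further: viability of MM1S multiple myeloma cells under basal unstimulated conditions; test concentration not given here.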 To be noted: higher = more signal.
The nature of assay [15]: calcein-AM signal in unstimulated myeloma cells – cell-based, calcein-AM fluorescence, 48 h, PK04 Diversity Set, profiling panel (AID 1166).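 Further: cells grown under basal conditions without added stimulus; test concentration not given here.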 To be noted: RPMI8226 myeloma viability, higher = more signal.
A short description of assay [16]: JC-1 mitochondrial signal, unstimulated HepG2 cells – cell-based, JC-1 fluorescence, 24 h, 100 nL compound, profiling panel (AID 1167). Further: test concentration not given here. To be noted: HepG2 mitochondrial potential, higher = more signal.
Assay [17] is described as follows: JC-1 mitochondrial signal, unstimulated adipocytes – cell-based, JC-1 fluorescence, 3T3-L1 adipocytes, 24 h, 100 nL compound, profiling panel (AID 1168). Further: test concentration not given here. To be noted: JC-1 mitochondrial fluorescence, higher = more signal, called active from +8 up or from −8 down.
Assay [18] is described as follows: JC-1 mitochondrial signal, unstimulated myeloma cells – cell-based, JC-1 fluorescence, RPMI8226, 24 h, 100 nL compound, profiling panel (AID 1169). Further: test concentration not given here. To be noted: JC-1 mitochondrial potential fluorescence, higher = more signal.
The nature of assay [19]: JC-1 mitochondrial signal, unstimulated MM1S myeloma – cell-based, JC-1 fluorescence, 24 h, 100 nL compound, profiling panel (AID 1170). Further: test concentration not given here. To be noted: MM1S mitochondrial potential, higher = more signal.
A short description of assay [20]: resazurin metabolic signal in A549 cells – cell-based, resazurin fluorescence, 24 h, PK04 Diversity Set, profiling panel (AID 1171). Further: test concentration not given here. To be noted: A549 viability, higher = more signal, called active from +8 up or from −8 down.

Activity calls are given as the source filed them.

Chain of NADPH oxidase 2 (Homo sapiens) (P04839 whole entry, looked up): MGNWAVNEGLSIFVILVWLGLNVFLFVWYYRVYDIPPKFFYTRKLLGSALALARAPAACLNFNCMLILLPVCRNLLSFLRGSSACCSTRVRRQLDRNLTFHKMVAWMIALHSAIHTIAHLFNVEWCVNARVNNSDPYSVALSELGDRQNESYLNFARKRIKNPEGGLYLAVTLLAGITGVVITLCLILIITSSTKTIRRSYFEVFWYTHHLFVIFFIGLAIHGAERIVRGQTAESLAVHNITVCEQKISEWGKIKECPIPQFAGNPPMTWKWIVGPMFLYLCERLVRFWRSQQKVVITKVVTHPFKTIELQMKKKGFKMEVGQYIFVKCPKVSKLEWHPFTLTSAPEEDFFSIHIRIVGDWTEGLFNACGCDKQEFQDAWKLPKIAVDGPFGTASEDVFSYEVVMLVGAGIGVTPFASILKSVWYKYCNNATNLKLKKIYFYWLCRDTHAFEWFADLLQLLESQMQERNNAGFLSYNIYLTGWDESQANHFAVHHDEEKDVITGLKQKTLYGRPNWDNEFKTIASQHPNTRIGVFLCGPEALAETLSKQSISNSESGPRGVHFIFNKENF
Chain of NADPH oxidase 5 (Homo sapiens) (Q96PH1 whole entry, looked up): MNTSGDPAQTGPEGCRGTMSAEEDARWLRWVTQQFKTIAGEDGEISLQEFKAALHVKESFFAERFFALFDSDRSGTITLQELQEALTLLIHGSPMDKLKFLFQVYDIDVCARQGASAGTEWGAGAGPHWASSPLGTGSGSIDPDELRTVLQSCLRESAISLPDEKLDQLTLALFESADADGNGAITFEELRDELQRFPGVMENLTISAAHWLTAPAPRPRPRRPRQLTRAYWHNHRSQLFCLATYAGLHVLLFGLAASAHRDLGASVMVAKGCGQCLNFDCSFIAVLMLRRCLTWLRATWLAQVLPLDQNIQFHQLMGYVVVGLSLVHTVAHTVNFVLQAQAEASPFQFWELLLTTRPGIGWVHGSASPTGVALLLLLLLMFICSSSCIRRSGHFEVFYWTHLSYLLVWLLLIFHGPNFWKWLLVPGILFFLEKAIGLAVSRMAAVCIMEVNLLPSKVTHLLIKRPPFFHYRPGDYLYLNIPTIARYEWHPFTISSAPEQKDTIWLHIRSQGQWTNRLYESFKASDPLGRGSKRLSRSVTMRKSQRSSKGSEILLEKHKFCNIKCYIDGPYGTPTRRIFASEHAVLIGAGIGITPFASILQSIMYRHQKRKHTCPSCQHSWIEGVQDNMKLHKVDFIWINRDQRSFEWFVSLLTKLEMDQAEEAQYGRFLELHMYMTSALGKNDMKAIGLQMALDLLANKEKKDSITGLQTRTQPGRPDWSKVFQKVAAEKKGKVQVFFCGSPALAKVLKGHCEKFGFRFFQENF

Consider `C=CCC(OC(C)=O)[C@@H]1[C@@H](N(Cc2ccc(-c3ccccc3)cc2)C(=O)c2ccc(C)cc2)c2cc(OCCCO)ccc2N1C(=O)Cc1ccc2ccccc2c1` (stereo not given in full), for which the z-score in assay [1] was 2.43 (inactive); in assay [3], -0.0828 (inactive); in assay [4], -0.66 (inactive); in [5], -1.45 (inactive); in [6], -0.938 (inactive); in [7], 1.23. For the same compound, the z-score is -1.68 (inactive) in assay [8]; 0.934 (inactive) in [9]; 1.62 in assay [10]; 1.35 in [11]; 0.844 in assay [12]; 0.769 in [13]. In addition, the z-score is 0.697 in assay [14]; 0.922 in [15]; 3.38 in assay [16]; 0.144 (inactive) in assay [17]; -0.0998 in assay [18]; 1.14 in assay [19]. For the same compound, in [20], the z-score was 0.887 (inactive). The same compound came in with a composite z-score in [2] of -0.0011.

As for `O=C1C2C=CC(C(O)c3ccc(I)cc3)N(Nc3ccccc3)C2C(=O)N1c1ccccc1` (stereo not given), the z-score in assay [1] is -1.11 (inactive); in [3], 6.92 (inactive); in assay [4], 2.42 (inactive); in assay [5], -0.166 (inactive); in assay [6], 1.83 (inactive); in [7], -1.21. For the same compound, the z-score in [8] is -1.88 (inactive); in assay [9] it was -3.86 (inactive); in assay [10] it was -2.54; in assay [11], 0.0685; in assay [12], -0.748; in assay [13], 0.1. Further, the z-score in assay [14] was 0.196; in [15] it was -0.311; in [16], -2.3; in assay [17], -1.3 (inactive); in assay [18], -0.865; in assay [19] it was -0.603. Further, the z-score in assay [20] was -0.393 (inactive). Also, the composite z-score in assay [2] was found to be 0.437.

Turning to `CCCCC(=C=CC[C@H](O)c1ccc(OCCO)cc1)C[C@H](O)c1cc(Cl)cc(Cl)c1O`, the z-score in assay [1] was -0.118 (inactive); in [3], 21.2 (active); in [4], 5.19 (inactive); in [5] it was 1.56 (inactive); in assay [6] it was 1.73 (inactive); in [7] it was -0.476. Further, the z-score in [8] was 0.51 (inactive); in assay [9], -0.667 (inactive); in assay [10], -1.49; in assay [11] it was -0.217; in assay [12] it was -0.185; in assay [13] it was -0.197. The z-score was -3.34 in [14]; -2.76 in assay [15]; -2.43 in [16]; -0.368 (inactive) in [17]; -0.773 in [18]; -0.349 in [19]. Moreover, the z-score in [20] is 1.17 (inactive). In [2], this compound had a composite z-score of 0.13.

As for `[N-]=[N+]=Nc1ccccc1[C@@H]1OC(c2ccc(OCCCO)cc2)=N[C@]1(Cc1ccccc1)C(=O)NCc1ccccc1`, the z-score in [1] is -0.165 (inactive); in [3], 31.6 (active); in assay [4], 29.2 (active); in [5], 3.08 (inactive); in assay [6], 7.04 (inactive); in assay [7] it was -0.403. Further, the z-score in assay [8] is -2.11 (inactive); in assay [9] it was 1.15 (inactive); in [10], 0.377; in assay [11], -1.17; in assay [12] it was -0.0535; in [13], -2.13. In addition, the z-score in [14] was -3.35; in assay [15] it was -3.8; in [16], -2.02; in [17], 0.976 (inactive); in assay [18] it was -1.14; in assay [19], -2.59. Besides, in assay [20], the z-score is -1.48 (inactive). Besides, the composite z-score in assay [2] was 0.703.

As to `Cc1cccc([C@H]2C[C@H]3C(I)=C[C@@H]2C(=O)[C@]32CO2)c1`, the z-score in assay [1] is -0.894 (inactive); in [3], -0.0459 (inactive); in [4], 0.0962 (inactive); in assay [5] it was 0.0129 (inactive); in assay [6] it was -0.0624 (inactive); in [7] it was 0.0314. In addition, the z-score in [8] was -0.942 (inactive); in assay [9], -0.0919 (inactive); in assay [10], -0.835; in assay [11] it was -0.985; in assay [12], -0.176; in assay [13] it was -0.902. In addition, the z-score in [14] is -3.19; in assay [15], -3.12; in assay [16], -1.45; in [17], 0.224 (inactive); in assay [18] it was -0.889; in assay [19], -0.753. In [20], the z-score was -0.109 (inactive). The composite z-score in assay [2] is -0.0559.

`COCC(=C=CC[C@@H](O)c1cccc(OCCO)c1)CCO`: the z-score in [1] is 0.355 (inactive); in [3] it was 2.3 (inactive); in [4], 0.152 (inactive); in assay [5] it was 0.691 (inactive); in [6], 0.135 (inactive); in [7], -0.094. Besides, the z-score in [8] was -0.274 (inactive); in [9] it was -0.761 (inactive); in [10] it was -0.334; in assay [11] it was 0.611; in assay [12], 0.314; in assay [13], 0.356. The z-score in [14] was 0.55; in assay [15], -0.0681; in [16] it was 0.00786; in assay [17] it was 0.176 (inactive); in assay [18], 1.15; in assay [19] it was -0.447. Moreover, in assay [20], the z-score was 0.0444 (inactive). This compound also showed a composite z-score in [2] of 0.0091.

With `COC(=O)C(CC#Cc1ccc2c(c1)[C@]1(C(=O)N2)[C@H](c2ccc(O)cc2)N2[C@H](c3ccccc3)[C@H](c3ccccc3)OC(=O)[C@H]2[C@@H]1C(=O)N1CCCCCCC1)C(=O)OC`, the z-score in [1] is 1.11 (inactive); in assay [3], 0.53 (inactive); in assay [4], -1.11 (inactive); in assay [5], -0.677 (inactive); in assay [6], -2.43 (inactive); in [7], 3.01. For the same compound, the z-score was 0.953 (inactive) in [8]; 0.181 (inactive) in assay [9]; 1.63 in assay [10]; 1.58 in assay [11]; 0.581 in [12]; 1.98 in assay [13]. Besides, the z-score is 0.362 in [14]; -2.56 in assay [15]; 0.945 in assay [16]; -0.174 (inactive) in assay [17]; -0.799 in [18]; -0.158 in assay [19]. In addition, the z-score in assay [20] is -0.636 (inactive). The composite z-score in assay [2] turned out to be 1.69.

As for `Cc1nc2cc(Br)ccc2c(=O)n1Cc1cccc(O)c1`, the z-score in [1] is 0.685 (inactive); in assay [3], 0.73 (inactive); in assay [4], 0.368 (inactive); in assay [5], 0.136 (inactive); in assay [6], 0.377 (inactive); in assay [7], -0.257. In addition, the z-score in assay [8] is -0.763 (inactive); in [9], -0.191 (inactive); in assay [10] it was -0.302; in [11] it was -0.508; in assay [12], -0.396; in [13], 0.454. Moreover, the z-score is -0.301 in [14]; 0.244 in assay [15]; -0.0434 in [16]; 1.62 (inactive) in assay [17]; -0.536 in assay [18]; -0.432 in assay [19]. In addition, the z-score in assay [20] was 0.246 (inactive). The composite z-score in assay [2] was -0.216.
